Experimental data published in PubChem BioAssay (NCATS).
“And” between values parts separate entries of the source, which are not always exact repeats. Identical values can stand only once. Results filed as inconclusive are left out. The source made the active and inactive calls. Unless noted, calls come from the whole dose curve; as a rule, active = well fitted curve in either direction with a large enough effect (not every such curve was filed as active); inconclusive = small, poorly fitted or top-dose-only effect, or another doubt; inactive = flat fitted curve, though single readings scatter.

Legend:
[1] = AP1 Signaling Pathway (AID 357); conditions: ME-180 AP-1-bla reporter, EGF-induced, beta-lactamase ratio, 5 h;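 note: ME-180 reporter cells stimulated with EGF at its EC50 level; % is set by controls: 0 for no effect and ±100 for the full control effect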
Outline: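 Beta-lactamase reporter under AP-1 response element, ME-180 background. Stimulus: EC50 EGF. Compound exposure 5 h, 37 °C. Detection: CCF4, 2.5 h RT, 460/530 nm. Values: AC50 from titration.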

[2] = target: Cytochrome P450 1A2 (Homo sapiens) (UniProt P05177); test: p450-cyp1a2 (AID 410; calls by dose curve; note: potency is the fitted concentration of half-maximal effect;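 for activity change, negative = inhibition: -100% = full effect of reference inhibitor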); conditions: recombinant CYP1A2, luciferin-ME demethylation, luminescence; series mostly up to 57 µM
Chain of Cytochrome P450 1A2 (Homo sapiens) (P05177 whole entry, looked up): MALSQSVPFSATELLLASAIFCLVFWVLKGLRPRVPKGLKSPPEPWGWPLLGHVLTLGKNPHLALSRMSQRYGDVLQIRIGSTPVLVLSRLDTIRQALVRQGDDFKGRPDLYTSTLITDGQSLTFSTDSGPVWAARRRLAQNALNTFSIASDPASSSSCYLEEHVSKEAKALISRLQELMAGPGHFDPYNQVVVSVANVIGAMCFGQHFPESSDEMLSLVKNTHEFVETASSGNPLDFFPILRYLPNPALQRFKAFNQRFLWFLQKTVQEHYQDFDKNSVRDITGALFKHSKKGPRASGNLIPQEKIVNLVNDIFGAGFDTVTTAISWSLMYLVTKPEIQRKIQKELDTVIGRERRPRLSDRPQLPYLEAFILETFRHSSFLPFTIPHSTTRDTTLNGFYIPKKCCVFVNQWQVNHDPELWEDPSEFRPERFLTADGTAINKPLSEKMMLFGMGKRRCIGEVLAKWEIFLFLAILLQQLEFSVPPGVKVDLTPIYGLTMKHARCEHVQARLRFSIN
Outline: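 Luminescent demethylation readout: Luciferin-ME (100uM, equal to Km) turned over by 20nM CYP1A2 for 60 min at room temperature after NADPH regeneration addition, following 10 min compound preincubation. Normalization used 57 uM furafylline as full inhibition.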

[3] = NFAT Signaling Pathway (AID 444); conditions: Jurkat NFAT-bla M1, carbachol, beta-lactamase ratio, 5 h;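 note: carbachol stimulus at about its EC50 of 1 µM final; % is set by controls: 0 for no effect and ±100 for the full control effect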
Outline: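 Jurkat cells carrying an NFAT-driven β-lactamase reporter and co-transfected muscarinic M1 receptor were treated with compound plus carbachol (1 uM final, an EC50 level) for 5 h at 37 °C. CCF4 loading followed for 1 h at RT; 460/530 nm ratio gave %activity.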

[4] = Stat Signaling Pathway (AID 446); conditions: ME-180 (cervical carcinoma) SIE beta-lactamase reporter, IL-6 stimulated, 5 h; at 7.69 µM (top of the series) unless noted;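 note: ME-180 cervical cancer cells given 40 pM IL-6 alongside compound; SIE-controlled beta-lactamase reporter measured as 460/530 nm FRET emission ratio; % is set by controls: 0 for no effect and ±100 for the full control effect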
Outline: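 FRET read-out (405 nm excitation, 460/530 nm emission) of a beta-lactamase reporter under a STAT-inducible element in ME-180 cervical carcinoma cells. Cells with compound receive 40 pM IL-6 for 5 h. Values are normalised to AC90 stimulation and AC90 JAK-inhibitor controls.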

[5] = target: Mitogen-activated protein kinase 10 (Mus musculus) (UniProt Q61831); test: JNK3 AlphaScreen Assay (AID 530); conditions: JNK3 lysate, c-Jun phosphorylation; series mostly up to 57.1 µM;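 note: kinase came from lysate of stimulated human HepG2 cells; signal reports phosphorylation of biotinylated GST-cJun 1-79 at Ser73 with 10 µM ATP; % is set by controls: 0 for no effect and ±100 for the full control effect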
Outline: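 Phosphorylation of biotinylated GST-cJun(1-79) at Ser73 is measured by AlphaScreen proximity luminescence. Enzyme is JNK3 in HepG2 lysates activated with interleukin-1beta and tumor necrosis factor alpha; ATP is 10 uM final.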

[6] = target: 3',5'-cyclic-AMP phosphodiesterase 4B (Homo sapiens) (UniProt Q07343); test: qHTS Assay for Inhibitors of PDE-IV (AID 607; active = well fitted activation curve with a large enough effect in the main read-out, with a control signal flat, not every such curve was filed as active; note: % of control where 0% means no effect); conditions: HEK293 ACTOne CNG channel cells, membrane potential fluorescence; series mostly up to 22.9 µM
Chain of 3',5'-cyclic-AMP phosphodiesterase 4B (Homo sapiens) (Q07343 whole entry, looked up): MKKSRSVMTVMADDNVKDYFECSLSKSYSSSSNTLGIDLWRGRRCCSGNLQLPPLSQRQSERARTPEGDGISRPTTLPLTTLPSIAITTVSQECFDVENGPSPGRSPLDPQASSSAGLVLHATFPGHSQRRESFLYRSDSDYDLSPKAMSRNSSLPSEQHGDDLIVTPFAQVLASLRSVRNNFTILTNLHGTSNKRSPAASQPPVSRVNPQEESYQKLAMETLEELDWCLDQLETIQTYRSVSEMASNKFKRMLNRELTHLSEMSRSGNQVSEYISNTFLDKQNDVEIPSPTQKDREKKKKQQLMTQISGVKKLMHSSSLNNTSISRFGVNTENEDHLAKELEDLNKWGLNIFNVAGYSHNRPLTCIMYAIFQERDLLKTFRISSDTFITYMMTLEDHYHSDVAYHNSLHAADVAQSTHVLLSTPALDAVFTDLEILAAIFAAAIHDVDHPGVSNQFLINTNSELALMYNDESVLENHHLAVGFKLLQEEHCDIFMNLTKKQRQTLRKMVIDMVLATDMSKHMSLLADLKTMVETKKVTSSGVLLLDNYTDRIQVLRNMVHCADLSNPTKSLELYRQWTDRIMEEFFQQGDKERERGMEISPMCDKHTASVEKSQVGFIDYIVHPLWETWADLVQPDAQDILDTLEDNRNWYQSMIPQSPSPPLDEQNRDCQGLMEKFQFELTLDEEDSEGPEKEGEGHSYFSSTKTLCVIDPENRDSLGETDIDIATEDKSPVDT
Outline: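 Cell-based read-out of cAMP via a modified cyclic nucleotide-gated channel and membrane potential dye (535/590 nm) in HEK293 cells expressing PDE4 endogenously. Compounds tested up to 22.9 uM final; 100 uM RO 20-1724 reference.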

[7] = qHTS Assay for Lipid Storage Modulators (AID 1519; calls by dose curve); conditions: Drosophila S3 cells, BODIPY lipid droplet/cell ratio, laser cytometry, cells loaded with oleic acid
Outline: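 Cells seeded at 5,000 per well were treated with compounds over a concentration series and loaded with oleic acid (400 uM, as added). Lipid droplet fluorescence (488 nm excitation, 500-530 nm channel) was read by laser-scanning cytometry and normalized to 20 uM Triacsin C.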

[8] = target: Ubiquitin carboxyl-terminal hydrolase 1 (Homo sapiens) (UniProt O94782); test: Inhibitors of USP1/UAF1: Pilot qHTS (AID 504865; active = well fitted curve in the direction sought with a large enough effect; an effect the other way counts as inactive or inconclusive;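 note: rhodamine fluorescence freed from ubiquitin-rhodamine substrate followed over time; top concentration of the series differs between compounds; % is set by controls: 0 for no effect and ±100 for the full control effect; nearly all actives have a fitted effect of over 35% in size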); conditions: purified USP1/UAF1, Ub-rhodamine cleavage fluorescence; series mostly up to 54.9 µM
Chain of Ubiquitin carboxyl-terminal hydrolase 1 (Homo sapiens) (O94782 whole entry, looked up): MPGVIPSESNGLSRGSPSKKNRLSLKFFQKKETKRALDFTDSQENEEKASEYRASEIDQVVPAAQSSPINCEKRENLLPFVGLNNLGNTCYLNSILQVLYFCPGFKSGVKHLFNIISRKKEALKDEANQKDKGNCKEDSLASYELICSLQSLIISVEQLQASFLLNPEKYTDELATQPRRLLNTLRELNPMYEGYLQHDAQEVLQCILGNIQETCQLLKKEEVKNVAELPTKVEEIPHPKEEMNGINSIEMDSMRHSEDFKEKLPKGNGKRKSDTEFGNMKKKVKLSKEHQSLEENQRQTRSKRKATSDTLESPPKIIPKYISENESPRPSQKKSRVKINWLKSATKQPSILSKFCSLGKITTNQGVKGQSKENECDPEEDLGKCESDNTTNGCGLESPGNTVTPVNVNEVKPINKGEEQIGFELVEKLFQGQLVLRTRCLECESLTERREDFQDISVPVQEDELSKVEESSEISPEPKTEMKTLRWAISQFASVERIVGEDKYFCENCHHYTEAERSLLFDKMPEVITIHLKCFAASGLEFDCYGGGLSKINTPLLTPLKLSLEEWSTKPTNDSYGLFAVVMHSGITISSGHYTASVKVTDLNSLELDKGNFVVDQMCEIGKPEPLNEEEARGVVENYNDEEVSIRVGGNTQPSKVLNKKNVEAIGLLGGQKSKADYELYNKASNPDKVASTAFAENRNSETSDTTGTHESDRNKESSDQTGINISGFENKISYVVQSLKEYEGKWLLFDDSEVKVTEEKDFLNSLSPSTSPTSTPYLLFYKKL
Outline: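 Enzyme-free wells gave the negative control, while test wells held 1nM USP1/UAF1 preincubated with compound for 15 min at room temperature. Ub-Rho at 150nM final started the reaction, and fluorescence at 480/540 nm was recorded kinetically.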

[9] = target: ATP-dependent 6-phosphofructokinase (Trypanosoma brucei brucei) (UniProt O15648); test: qHTS Assay to Find Inhibitors of T. brucei phosphofructokinase: hit validation (AID 492961; active = well fitted curve in the direction sought with a large enough effect; an effect the other way counts as inactive or inconclusive); conditions: T. brucei PFK, ADP-Glo luminescence; series mostly up to 24.3 µM
Chain of ATP-dependent 6-phosphofructokinase (Trypanosoma brucei brucei) (O15648 whole entry, looked up): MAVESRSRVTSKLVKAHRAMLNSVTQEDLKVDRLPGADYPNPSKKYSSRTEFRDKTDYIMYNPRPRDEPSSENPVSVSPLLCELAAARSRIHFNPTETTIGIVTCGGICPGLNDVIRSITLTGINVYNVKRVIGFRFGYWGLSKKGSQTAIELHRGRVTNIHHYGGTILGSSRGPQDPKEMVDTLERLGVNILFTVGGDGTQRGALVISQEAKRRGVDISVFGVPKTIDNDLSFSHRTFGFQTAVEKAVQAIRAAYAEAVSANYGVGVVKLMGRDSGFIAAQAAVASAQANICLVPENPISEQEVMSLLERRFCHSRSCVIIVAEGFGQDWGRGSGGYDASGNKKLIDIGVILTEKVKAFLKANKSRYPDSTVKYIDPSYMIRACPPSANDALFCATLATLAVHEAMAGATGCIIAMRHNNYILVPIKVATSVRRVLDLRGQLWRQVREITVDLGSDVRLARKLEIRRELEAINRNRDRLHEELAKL
Outline: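 PFK 1.25 nM, F6P 0.5 mM, ATP 0.1 mM, MgCl2 5 mM, 0.1 M TEA pH 8.0, Tween20 0.01%, BSA 0.1%; 45 min RT. ADP-Glo two-step detection, luminescence. qHTS titration; curve fitting with curve-class categorization.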

[10] = target: Luciferin 4-monooxygenase (Photinus pyralis) (UniProt P08659); test: Biochemical firefly luciferase enzyme assay for NPC (AID 624030; active = well fitted curve in the direction sought with a large enough effect; an effect the other way counts as inactive or inconclusive;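 note: purified P. pyralis luciferase at 10 nM with luciferin and ATP substrate; 0% = DMSO and -100% = full luciferase inhibition by PTC124 control; nearly all actives have a fitted effect of over 70% in size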); conditions: purified P. pyralis luciferase, luminescence, 5 min; series mostly up to 58.6 µM
Chain of Luciferin 4-monooxygenase (Photinus pyralis) (P08659 whole entry, looked up): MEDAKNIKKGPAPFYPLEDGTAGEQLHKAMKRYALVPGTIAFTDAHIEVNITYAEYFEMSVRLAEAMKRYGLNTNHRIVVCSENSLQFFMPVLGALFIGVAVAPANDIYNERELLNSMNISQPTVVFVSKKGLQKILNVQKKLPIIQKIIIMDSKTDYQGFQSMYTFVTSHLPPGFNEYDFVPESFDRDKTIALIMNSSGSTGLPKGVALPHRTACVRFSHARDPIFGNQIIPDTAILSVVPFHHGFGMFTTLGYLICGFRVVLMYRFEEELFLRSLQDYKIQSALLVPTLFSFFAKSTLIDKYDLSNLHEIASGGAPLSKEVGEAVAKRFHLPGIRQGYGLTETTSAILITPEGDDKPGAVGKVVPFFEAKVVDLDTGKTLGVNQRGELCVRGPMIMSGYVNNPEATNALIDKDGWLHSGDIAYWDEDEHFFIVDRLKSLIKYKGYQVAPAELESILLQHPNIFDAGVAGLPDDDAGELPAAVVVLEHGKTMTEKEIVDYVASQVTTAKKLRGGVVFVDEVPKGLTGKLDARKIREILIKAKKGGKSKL
Outline: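 Counter-screen for direct inhibition of the luciferase enzyme by approved-drug library compounds, run at 10 nM enzyme in 50 mM Tris acetate (final). Luminescence was read within 5 min of enzyme-buffer addition and normalized to PTC124 versus DMSO (0%).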

[11] = qHTS profiling for inhibitors of Plasmodium falciparum proliferation (AID 504749; active = well fitted curve in the direction sought with a large enough effect; an effect the other way counts as inactive or inconclusive; note: potency is the fitted concentration of half-maximal effect;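 for activity, negative = inhibition: 0% = DMSO vehicle and full inhibition = artemisinin control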; for all read-outs here: nearly all actives have a fitted effect of over 60% in size); conditions: P. falciparum in erythrocytes, SYBR Green DNA, 72 h; for activity, negative = inhibition: at 12.8 µM (top of the series)
Outline: (§1)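 Quantitative HTS: compounds pinned into medium, infected erythrocytes added (0.3% parasitemia, 2.5% hematocrit), 72 h culture at 37 C under 5% CO2. Saponin/Triton lysis with SYBR Green I, overnight RT, then fluorescence read.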

[12] = tested on: CP238; test: as above; conditions: P. falciparum in erythrocytes, SYBR Green DNA, 72 h; series mostly up to 12.8 µM
Outline: as §1

[13] = tested on: CP262; test: as above; conditions: P. falciparum in erythrocytes, SYBR Green DNA, 72 h; series mostly up to 12.8 µM
Outline: as §1

[14] = tested on: CP325; test: as above; conditions: P. falciparum in erythrocytes, SYBR Green DNA, 72 h; series mostly up to 12.8 µM
Outline: as §1

[15] = tested on: ECU; test: as above; conditions: P. falciparum in erythrocytes, SYBR Green DNA, 72 h; series mostly up to 12.8 µM
Outline: as §1

[16] = tested on: FAB9; test: as above; conditions: P. falciparum in erythrocytes, SYBR Green DNA, 72 h; series mostly up to 12.8 µM
Outline: as §1

[17] = tested on: HB3; test: as above; conditions: P. falciparum in erythrocytes, SYBR Green DNA, 72 h; series mostly up to 12.8 µM
Outline: as §1

[18] = tested on: JCK; test: as above; conditions: P. falciparum in erythrocytes, SYBR Green DNA, 72 h; series mostly up to 12.8 µM
Outline: as §1

[19] = target: Glucocorticoid receptor (Homo sapiens) (UniProt P04150); test: GR-GFP Redistribution (AID 450;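 active = compounds whose dose series gives a full or clear partial fitted curve of increased nuclear translocation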; note: potency is the fitted concentration of half-maximal effect); conditions: U2OS GR-GFP nuclear translocation, laser cytometry, 2 h
Chain of Glucocorticoid receptor (Homo sapiens) (P04150 whole entry, looked up, the tested form may be a part): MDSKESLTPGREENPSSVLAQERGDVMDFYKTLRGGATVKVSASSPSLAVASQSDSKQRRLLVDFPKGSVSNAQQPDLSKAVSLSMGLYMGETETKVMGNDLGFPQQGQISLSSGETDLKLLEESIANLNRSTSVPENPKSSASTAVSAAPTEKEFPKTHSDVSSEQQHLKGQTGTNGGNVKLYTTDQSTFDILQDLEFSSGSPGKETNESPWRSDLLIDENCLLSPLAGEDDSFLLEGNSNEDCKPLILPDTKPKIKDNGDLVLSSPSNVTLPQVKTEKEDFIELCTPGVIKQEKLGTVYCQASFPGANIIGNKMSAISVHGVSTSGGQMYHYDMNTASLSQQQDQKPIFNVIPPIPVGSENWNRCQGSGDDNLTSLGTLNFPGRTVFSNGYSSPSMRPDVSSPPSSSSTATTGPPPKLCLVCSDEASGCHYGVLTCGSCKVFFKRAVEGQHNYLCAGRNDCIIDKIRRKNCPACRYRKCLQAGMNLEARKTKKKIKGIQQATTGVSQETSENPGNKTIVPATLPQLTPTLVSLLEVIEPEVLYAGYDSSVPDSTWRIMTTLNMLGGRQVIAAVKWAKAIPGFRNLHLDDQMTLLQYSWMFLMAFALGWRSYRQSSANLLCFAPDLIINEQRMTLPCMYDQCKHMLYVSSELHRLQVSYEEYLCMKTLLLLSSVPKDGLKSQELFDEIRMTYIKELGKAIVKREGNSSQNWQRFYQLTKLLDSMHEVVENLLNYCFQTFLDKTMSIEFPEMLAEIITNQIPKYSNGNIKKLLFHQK

[20] = target: Glucocorticoid receptor (Homo sapiens) (UniProt P04150); test: GR-EFC Redistribution (AID 451; calls by dose curve; note: potency is the fitted concentration of half-maximal effect); conditions: CHO-K1 GR-EFC translocation, beta-gal luminescence, 2 h
Outline: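 CHO-K1 cells stably expressing nuclear-localized β-gal enzyme acceptor and GR fused C-terminally to the enzyme donor fragment; ligand-driven nuclear translocation restores β-gal by complementation. Compounds titrated up to 46 uM final, 2 h at 37 °C; luminescence read.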

[21] = measured here: cell count channel max response
[22] = measured here: lipid channel max response
[23] = at 7.69 µM (top of the series) unless noted

C=CCc1ccccc1OC[C@H](O)CNC(C)C
-4%: max response [7, 21]
-3.45%: max response [7, 22]
active: Potency [2] 7.94 µM and 3.16 µM
inactive: activity change, negative = inhibition ([1]; at 17.2 µM (top of the series)) 12.5% | activity change, negative = inhibition ([1]; at 38 µM (top of the series)) 11.9% | activity change, negative = inhibition ([3]; at 17.2 µM (top of the series)) -2.1% | activity change, negative = inhibition ([3]; at 38 µM (top of the series)) -5.09% | activity, negative = inhibition [4] 5.89% [at 17.2 µM] | Potency [5] | Potency [6] | activity change, negative = inhibition ([7]; at 25.7 µM (top of the series)) 0.0029% | Potency [8]

CCN(CC)CCC[C@H](C)Nc1c2ccc(Cl)cc2nc2ccc(OC)cc12
-11.8%: max response [7, 21]
active: Potency [2] 2 µM and 1 µM | Potency ([11]; parasite line A) 224 nM | Potency ([11]; parasite line B) 282 nM | Potency [12] 1.12 µM | Potency [13] 426 nM | Potency [14] 426 nM | Potency [15] 447 nM | Potency [16] 447 nM | Potency [17] 251 nM | Potency [18] 3.16 µM
inactive: activity change, negative = inhibition ([1]; at 17.2 µM (top of the series)) 28.6% | activity change, negative = inhibition ([1]; at 38 µM (top of the series)) 21.9% | Potency [5] | Potency [6] | activity change, negative = inhibition ([7]; at 25.7 µM (top of the series)) -0.0943% | outcome [9] | outcome [10]
-13%: max response [7, 22]

CN(C)C(=O)c1ccc(-c2cncnc2NCc2cccs2)cc1
22.2%: max response [7, 21]
inactive: activity change, negative = inhibition [1, 23] 8.21% | activity change, negative = inhibition [3, 23] 6.04% | activity, negative = inhibition [4] 17.8% | Potency [19] > 46 µM | Potency [20] > 46 µM | Potency [5] | Potency [6] | activity change, negative = inhibition ([7]; at 57.5 µM (top of the series)) 6.52%
active: Potency [2] 20 µM
27.8%: max response [7, 22]

CC(=O)O[C@]1(C(C)=O)CC[C@@H]2[C@@H]3C=C(Cl)C4=CC(=O)[C@H]5C[C@@H]5[C@]4(C)[C@H]3CC[C@]21C
inactive: activity change, negative = inhibition ([1]; at 17.2 µM (top of the series)) 5.64% | activity change, negative = inhibition ([1]; at 38 µM (top of the series)) 3.07% | Potency [2] | activity change, negative = inhibition ([3]; at 17.2 µM (top of the series)) -18.6% | activity change, negative = inhibition ([3]; at 38 µM (top of the series)) -9.31% | activity, negative = inhibition [4] -5.59% [at 17.2 µM] | Potency [5] | Potency [6] | activity change, negative = inhibition ([7]; at 25.7 µM (top of the series)) -2.31% | Potency [8]
-4.56%: max response [7, 21]
-7.45%: max response [7, 22]

CCC[C@H]1C(=O)N2C(N(C)C)=Nc3ccc(C)cc3N2C1=O
active: Potency [2] 1.58 µM
-10.8%: max response [7, 21]
inactive: activity change, negative = inhibition [1, 23] 1.43% [at 17.2 µM] | activity change, negative = inhibition [3, 23] -21% [at 17.2 µM] | activity, negative = inhibition [4] -9.03% [at 17.2 µM] | Potency [19] > 20.6 µM | Potency [20] > 20.6 µM | Potency [5] | Potency [6] | activity change, negative = inhibition ([7]; at 25.7 µM (top of the series)) -3.21% | outcome [9] | Potency [8] | outcome [10] | activity, negative = inhibition ([11]; parasite line A) 12.2% | activity, negative = inhibition ([11]; parasite line B) -0.686% | Potency [12] | Potency [13] | Potency [14] | Potency [15] | Potency [16] | Potency [17] | Potency [18]
-12%: max response [7, 22]
